Assay [1] deals with Sphingosine kinase 1 (Homo sapiens) (UniProt Q9NYA1). Particulars: at 1 µM.
The target of assay [2] is T1, Sphingosine kinase 2 (Homo sapiens) (UniProt Q9NRA0).
T1 sequence (whole entry): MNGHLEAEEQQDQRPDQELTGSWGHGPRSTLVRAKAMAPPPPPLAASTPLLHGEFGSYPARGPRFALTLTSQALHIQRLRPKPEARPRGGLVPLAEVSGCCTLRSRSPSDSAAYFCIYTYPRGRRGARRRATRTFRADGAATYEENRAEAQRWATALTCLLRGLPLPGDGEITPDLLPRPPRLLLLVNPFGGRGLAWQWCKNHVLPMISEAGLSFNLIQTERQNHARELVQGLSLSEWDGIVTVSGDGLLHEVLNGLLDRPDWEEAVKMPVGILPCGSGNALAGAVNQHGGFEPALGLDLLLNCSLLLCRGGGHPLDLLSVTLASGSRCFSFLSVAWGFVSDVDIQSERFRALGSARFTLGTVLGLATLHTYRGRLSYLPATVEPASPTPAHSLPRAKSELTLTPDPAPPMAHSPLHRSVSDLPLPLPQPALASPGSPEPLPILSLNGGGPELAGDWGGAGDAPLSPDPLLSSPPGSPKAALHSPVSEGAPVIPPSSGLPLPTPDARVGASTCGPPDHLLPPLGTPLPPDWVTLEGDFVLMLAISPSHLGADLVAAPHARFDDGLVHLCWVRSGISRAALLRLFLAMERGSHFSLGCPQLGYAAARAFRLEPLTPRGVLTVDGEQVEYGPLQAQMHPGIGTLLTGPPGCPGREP
Particulars: at 0.1 µM.

Assay [3] deals with T1, Sphingosine kinase 2 (Homo sapiens). Particulars: at 1 µM.
Assay [4] concerns the target Casein kinase II subunit alpha (Homo sapiens) (UniProt P68400). The following applies: at 0.1 µM.
Assay [5] has the same target. Particulars: at 1 µM.
Assay [6] addresses T2, Inhibitor of nuclear factor kappa-B kinase subunit alpha (Homo sapiens) (UniProt O15111).
T2 sequence (whole entry): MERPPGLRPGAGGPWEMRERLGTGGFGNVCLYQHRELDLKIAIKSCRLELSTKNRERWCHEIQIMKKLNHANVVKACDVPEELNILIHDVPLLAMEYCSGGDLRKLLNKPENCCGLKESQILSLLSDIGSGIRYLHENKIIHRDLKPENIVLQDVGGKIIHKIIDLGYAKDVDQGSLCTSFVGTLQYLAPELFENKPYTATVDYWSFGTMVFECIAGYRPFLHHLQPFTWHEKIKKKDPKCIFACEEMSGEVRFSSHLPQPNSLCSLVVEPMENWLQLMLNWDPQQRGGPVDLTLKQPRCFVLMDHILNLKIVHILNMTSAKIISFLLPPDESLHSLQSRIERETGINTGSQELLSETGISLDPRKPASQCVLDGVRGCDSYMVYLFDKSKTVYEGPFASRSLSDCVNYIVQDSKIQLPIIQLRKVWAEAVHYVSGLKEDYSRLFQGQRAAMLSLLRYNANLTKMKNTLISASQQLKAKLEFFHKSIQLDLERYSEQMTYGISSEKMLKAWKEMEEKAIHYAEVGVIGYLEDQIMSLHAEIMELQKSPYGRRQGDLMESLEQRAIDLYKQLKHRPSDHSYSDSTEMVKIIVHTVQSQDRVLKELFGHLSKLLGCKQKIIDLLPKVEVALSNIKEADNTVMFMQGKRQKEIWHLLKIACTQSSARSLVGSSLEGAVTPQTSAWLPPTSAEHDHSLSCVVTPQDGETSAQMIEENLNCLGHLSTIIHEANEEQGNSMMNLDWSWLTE
The following applies: at 0.1 µM.

The target in assay [7] is T2, Inhibitor of nuclear factor kappa-B kinase subunit alpha (Homo sapiens). Particulars: at 1 µM.
Assay [8] addresses T3, Inhibitor of nuclear factor kappa-B kinase subunit beta (Homo sapiens) (UniProt O14920).
T3 sequence (whole entry): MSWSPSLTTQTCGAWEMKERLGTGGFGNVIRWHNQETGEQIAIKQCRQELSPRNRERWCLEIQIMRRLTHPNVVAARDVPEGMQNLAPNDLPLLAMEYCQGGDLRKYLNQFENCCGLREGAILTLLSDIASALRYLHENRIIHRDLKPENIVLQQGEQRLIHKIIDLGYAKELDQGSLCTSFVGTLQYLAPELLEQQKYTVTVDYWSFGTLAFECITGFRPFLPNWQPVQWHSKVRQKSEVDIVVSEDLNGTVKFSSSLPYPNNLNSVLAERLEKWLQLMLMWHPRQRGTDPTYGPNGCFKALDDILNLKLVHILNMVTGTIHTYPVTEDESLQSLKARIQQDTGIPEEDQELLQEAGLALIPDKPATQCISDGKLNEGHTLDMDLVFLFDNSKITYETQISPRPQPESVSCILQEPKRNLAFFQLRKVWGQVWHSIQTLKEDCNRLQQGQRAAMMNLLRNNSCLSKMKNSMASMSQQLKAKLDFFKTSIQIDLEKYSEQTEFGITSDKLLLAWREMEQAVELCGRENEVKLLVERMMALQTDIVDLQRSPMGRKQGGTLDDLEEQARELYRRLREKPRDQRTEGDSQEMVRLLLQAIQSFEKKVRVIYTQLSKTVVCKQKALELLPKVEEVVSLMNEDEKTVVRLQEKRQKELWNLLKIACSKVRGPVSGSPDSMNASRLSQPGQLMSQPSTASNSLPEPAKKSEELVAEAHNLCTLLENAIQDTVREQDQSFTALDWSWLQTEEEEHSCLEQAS
Particulars: at 0.1 µM.

For assay [9], the target named is T3, Inhibitor of nuclear factor kappa-B kinase subunit beta (Homo sapiens). Particulars: at 1 µM.
Assay [10] addresses T4, Inhibitor of nuclear factor kappa-B kinase subunit epsilon (Homo sapiens) (UniProt Q14164).
T4 sequence (whole entry): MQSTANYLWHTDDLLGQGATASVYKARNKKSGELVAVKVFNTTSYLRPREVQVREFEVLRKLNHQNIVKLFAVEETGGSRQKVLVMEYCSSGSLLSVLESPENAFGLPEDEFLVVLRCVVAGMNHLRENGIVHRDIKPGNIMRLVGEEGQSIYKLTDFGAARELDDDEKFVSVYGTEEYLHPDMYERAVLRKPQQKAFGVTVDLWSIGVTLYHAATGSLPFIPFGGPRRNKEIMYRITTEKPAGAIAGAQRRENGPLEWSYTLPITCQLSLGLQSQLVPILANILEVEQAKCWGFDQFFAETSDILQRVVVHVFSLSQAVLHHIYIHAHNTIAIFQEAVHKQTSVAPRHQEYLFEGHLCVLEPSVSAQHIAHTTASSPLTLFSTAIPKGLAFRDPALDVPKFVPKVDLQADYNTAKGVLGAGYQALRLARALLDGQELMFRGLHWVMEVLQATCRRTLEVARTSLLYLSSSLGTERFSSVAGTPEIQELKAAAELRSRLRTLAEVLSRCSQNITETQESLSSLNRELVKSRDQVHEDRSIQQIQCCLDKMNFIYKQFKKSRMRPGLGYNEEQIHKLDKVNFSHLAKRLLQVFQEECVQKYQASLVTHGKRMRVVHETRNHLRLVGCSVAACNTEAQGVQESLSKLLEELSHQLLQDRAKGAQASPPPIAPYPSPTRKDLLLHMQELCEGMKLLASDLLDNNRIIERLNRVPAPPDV
Particulars: at 0.1 µM.

For assay [11], the target named is T4, Inhibitor of nuclear factor kappa-B kinase subunit epsilon (Homo sapiens). Particulars: at 1 µM.
Assay [12] concerns the target T5, Serine/threonine-protein kinase Nek1 (Homo sapiens) (UniProt Q96PY6).
T5 sequence (whole entry): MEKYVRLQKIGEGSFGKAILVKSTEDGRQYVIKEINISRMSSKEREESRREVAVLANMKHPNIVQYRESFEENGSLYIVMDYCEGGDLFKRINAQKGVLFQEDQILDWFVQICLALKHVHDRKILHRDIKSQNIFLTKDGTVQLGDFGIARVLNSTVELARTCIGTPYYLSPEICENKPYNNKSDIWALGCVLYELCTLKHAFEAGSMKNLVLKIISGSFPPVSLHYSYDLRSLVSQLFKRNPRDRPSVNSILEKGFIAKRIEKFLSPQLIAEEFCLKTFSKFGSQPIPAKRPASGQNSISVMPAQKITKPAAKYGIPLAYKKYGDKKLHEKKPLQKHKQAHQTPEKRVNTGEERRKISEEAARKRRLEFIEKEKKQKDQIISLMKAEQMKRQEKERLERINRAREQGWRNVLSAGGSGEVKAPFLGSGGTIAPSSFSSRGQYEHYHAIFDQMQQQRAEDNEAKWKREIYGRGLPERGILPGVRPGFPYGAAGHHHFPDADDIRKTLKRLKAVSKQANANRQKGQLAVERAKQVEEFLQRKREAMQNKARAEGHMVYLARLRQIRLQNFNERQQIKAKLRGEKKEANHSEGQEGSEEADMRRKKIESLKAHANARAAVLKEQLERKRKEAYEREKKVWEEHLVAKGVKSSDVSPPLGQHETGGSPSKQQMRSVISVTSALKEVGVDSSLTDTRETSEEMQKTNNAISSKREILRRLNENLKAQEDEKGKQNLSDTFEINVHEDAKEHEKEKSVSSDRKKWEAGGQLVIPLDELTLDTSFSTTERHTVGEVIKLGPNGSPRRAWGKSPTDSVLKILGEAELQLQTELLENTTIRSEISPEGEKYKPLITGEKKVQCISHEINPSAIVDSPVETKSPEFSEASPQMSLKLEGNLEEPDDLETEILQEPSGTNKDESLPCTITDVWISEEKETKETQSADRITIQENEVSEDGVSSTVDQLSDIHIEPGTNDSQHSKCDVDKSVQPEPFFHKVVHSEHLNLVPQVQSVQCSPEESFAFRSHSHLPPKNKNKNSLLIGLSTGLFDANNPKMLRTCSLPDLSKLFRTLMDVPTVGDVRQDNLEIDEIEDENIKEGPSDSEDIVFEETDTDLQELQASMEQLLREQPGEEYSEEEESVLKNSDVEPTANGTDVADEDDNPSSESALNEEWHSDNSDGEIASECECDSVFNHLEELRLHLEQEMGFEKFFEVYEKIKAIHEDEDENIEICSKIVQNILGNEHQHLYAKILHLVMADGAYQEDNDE
The following applies: at 0.1 µM.

Assay [13] deals with T5, Serine/threonine-protein kinase Nek1 (Homo sapiens). Particulars: at 1 µM.
Assay [14] has as its target T6, Serine/threonine-protein kinase Nek2 (Homo sapiens) (UniProt P51955).
T6 sequence (whole entry): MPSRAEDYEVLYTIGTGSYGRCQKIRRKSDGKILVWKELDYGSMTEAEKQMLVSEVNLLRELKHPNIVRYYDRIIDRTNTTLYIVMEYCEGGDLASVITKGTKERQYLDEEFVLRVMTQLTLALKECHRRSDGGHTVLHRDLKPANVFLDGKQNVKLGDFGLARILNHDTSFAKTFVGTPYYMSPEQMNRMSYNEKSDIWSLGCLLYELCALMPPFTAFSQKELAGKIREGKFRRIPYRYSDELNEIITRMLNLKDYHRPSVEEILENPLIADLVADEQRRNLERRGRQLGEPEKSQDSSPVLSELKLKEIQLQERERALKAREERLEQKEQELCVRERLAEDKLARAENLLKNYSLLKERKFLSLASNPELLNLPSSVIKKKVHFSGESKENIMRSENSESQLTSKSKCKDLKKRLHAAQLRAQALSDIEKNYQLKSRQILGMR
The following applies: at 0.1 µM.

Assay [15] deals with T6, Serine/threonine-protein kinase Nek2 (Homo sapiens). The following applies: at 1 µM.
The target of assay [16] is Serine/threonine-protein kinase Nek6 (Homo sapiens) (UniProt Q9HC98). The following applies: at 0.1 µM.
Serine/threonine-protein kinase Nek6 (Homo sapiens), sequence (Q9HC98 whole entry): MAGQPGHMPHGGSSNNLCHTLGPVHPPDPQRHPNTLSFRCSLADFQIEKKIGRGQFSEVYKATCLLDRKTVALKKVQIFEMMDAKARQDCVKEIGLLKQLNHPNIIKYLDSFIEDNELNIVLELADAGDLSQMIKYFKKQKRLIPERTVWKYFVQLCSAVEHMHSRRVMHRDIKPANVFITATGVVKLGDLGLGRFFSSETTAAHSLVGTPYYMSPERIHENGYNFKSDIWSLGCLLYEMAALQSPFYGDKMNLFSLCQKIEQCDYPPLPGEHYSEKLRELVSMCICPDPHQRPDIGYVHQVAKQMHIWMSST
Assay [17] has the same target. Particulars: at 1 µM.
The target in assay [18] is Serine/threonine-protein kinase Nek7 (Homo sapiens) (UniProt Q8TDX7). Particulars: at 0.1 µM.
Serine/threonine-protein kinase Nek7 (Homo sapiens), sequence (Q8TDX7 whole entry, looked up): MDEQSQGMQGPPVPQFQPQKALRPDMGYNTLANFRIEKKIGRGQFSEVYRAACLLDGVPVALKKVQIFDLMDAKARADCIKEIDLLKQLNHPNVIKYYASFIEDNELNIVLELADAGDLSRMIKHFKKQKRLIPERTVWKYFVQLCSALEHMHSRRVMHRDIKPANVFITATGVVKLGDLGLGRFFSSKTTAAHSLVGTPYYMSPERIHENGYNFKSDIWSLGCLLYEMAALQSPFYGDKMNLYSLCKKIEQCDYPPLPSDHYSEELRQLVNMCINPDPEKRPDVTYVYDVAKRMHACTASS
For assay [19] the target is unchanged. The following applies: at 1 µM.
For assay [20], the target named is T7, Serine/threonine-protein kinase Nek9 (Homo sapiens) (UniProt Q8TD19).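 Note: reported value is the mean percent inhibition of NEK9.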
T7 sequence (whole entry): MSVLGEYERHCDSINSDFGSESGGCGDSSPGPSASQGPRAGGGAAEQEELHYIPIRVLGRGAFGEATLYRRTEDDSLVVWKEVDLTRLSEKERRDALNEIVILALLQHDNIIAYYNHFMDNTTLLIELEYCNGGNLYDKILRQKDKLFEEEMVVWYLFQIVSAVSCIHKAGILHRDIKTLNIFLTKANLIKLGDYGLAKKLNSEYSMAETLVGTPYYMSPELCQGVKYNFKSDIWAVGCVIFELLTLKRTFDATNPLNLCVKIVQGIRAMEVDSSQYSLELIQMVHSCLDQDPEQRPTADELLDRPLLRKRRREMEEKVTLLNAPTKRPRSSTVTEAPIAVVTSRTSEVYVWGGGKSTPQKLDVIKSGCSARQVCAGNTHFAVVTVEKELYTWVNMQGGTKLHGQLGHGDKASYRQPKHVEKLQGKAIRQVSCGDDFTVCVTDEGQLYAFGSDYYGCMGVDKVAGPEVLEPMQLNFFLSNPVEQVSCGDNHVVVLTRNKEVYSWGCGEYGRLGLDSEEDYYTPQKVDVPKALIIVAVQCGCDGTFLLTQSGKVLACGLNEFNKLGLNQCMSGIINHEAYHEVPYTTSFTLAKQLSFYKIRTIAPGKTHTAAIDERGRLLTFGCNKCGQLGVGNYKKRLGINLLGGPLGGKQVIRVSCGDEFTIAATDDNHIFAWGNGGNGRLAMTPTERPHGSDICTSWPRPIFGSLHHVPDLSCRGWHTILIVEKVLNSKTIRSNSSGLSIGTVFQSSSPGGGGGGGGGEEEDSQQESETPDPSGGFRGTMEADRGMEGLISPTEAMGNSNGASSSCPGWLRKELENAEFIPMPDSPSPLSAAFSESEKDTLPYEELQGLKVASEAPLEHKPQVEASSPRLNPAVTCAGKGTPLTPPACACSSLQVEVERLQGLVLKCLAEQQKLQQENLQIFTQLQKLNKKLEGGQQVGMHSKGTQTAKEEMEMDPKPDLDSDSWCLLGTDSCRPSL
Particulars: at 0.1 µM.

Casein kinase II subunit alpha (Homo sapiens), sequence (P68400 whole entry, looked up): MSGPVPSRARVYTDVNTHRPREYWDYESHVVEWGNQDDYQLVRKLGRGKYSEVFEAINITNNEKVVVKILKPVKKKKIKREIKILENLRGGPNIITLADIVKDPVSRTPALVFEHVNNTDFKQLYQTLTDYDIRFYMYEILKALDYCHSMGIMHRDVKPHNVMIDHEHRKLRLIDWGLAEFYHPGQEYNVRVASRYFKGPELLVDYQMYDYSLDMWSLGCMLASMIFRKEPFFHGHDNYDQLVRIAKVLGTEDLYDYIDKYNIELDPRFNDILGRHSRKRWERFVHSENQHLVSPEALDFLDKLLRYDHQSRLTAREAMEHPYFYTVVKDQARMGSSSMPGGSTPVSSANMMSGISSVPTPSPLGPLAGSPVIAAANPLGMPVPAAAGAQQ
Sphingosine kinase 1 (Homo sapiens), sequence (Q9NYA1 whole entry): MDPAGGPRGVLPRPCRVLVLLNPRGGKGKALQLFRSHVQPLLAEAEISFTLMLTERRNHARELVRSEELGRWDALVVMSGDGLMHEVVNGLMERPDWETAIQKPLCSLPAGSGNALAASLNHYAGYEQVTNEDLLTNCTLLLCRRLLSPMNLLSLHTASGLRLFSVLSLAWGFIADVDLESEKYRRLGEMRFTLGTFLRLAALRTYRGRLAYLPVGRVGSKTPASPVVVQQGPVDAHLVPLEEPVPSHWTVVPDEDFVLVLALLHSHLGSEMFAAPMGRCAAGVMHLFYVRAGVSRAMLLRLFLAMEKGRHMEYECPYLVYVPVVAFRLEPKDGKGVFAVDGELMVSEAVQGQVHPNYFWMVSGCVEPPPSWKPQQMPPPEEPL

Take `CCCN1CCC(c2ccc(Nc3nc(Nc4cc(F)ccc4C(N)=O)c4cc[nH]c4n3)c(OC)c2)CC1`: the inhibition is -2.44% in assay [1]; 0% in [2]; 0% in assay [3]; 32.4% in assay [4]; 70.3% in assay [5]; 2.7% in assay [6]. Besides, the inhibition in assay [7] came out at 18.7%; in assay [8], 0.13%; in assay [9] it was 7.11%; in assay [10], 6.68%; in [11] it was 5.85%; in assay [12], 4.68%. Besides, the inhibition in assay [13] is 21.6%; in assay [14], 4.85%; in assay [15], 17.6%; in [16], 4.35%; in assay [17], 8.4%; in assay [18], 7.49%. Besides, the inhibition in [19] is 8.87%; in assay [20], 8.38%.

As a reminder, the inhibition is the change of the read-out against control, counted positive when it falls.
